# In the library only some 19% were active in any assay of this set; here they are far more common.
# KB-V1 MDR tox – KB-V1 MDR subline cytotoxicity; KB-V1 MDR cells viability, CellTiter-Glo, 72 h; Potency, µM (highest dose often 46.1 µM), hits mostly cytotoxic; actives 3.4% (n = 400,000); AID 1347076; also: nearly all actives have a fitted effect of over 60% in size
#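 Cytotoxicity via CellTiter-Glo luminescence after 72 h compound exposure at 37 degrees C. Cells: drug-selected KB-V1 line, DMEM phenol-red free plus 10% FBS. Compounds tested at multiple concentrations; normalized data fitted to concentration-effect curves.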
# HT1080NT lethal – kills 2HG-producing HT-1080-NT fibrosarcoma cells; HT-1080-NT fibrosarcoma viability, CellTiter-Glo ATP luminescence, 48 h; Potency, µM (highest dose often 46.1 µM), most hits filed as cytotoxic; AID 686970; actives 1.6% (n = 360,000);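 also: NT is the 2HG producing partner of a matched IDH1 knockdown line; nearly all actives have a fitted effect of over 55% in size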
#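 HT-1080-NT; 750 cells/well; 5% FBS RPMI; 48 h compound, 37 degrees C; CellTiter-Glo luminescence; curve fitting and curve-class assignment.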
# DT40 TDP1 no CPT – qHTS for Inhibitors of human tyrosyl-DNA phosphodiesterase 1 (TDP1): qHTS in cells in absence of CPT. DT40 Tdp1-/- hTDP1 cells, no CPT, ATP luminescence, 48 h. Potency, µM (highest dose often 46.2 µM), actives largely listed as inhibitors. actives 15% (n = 420,000). AID 686978, 2013; also: nearly all actives have a fitted effect of over 55% in size
#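 Cells were dispensed at 400 per well, compounds added by pin tool, plates incubated ≥48 hr at 37 °C, then CellTiter-Glo added for 30 min at room temperature before luminescence reading. Line: DT40 Tdp1-/- complemented with hTDP1; camptothecin omitted.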
# KB-3-1 cytotox – KB-3-1 parental cell cytotoxicity | KB-3-1 viability, CellTiter-Glo ATP luminescence, 72 h | Potency, µM (highest dose often 46.1 µM), most hits filed as cytotoxic | actives 1.4% (n = 400,000); also: nearly all actives have a fitted effect of over 60% in size
#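 KB-3-1 parental drug-naive adenocarcinoma cells in DMEM/10% FBS, incubated 72 h at 37 C with pin-transferred compounds across a concentration series. Viability by CellTiter-Glo luminescence; concentration-response curves fitted after normalization.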
# HT1080 IDH1KD tx – kills HT-1080 cells with IDH1 knockdown. Potency, µM (highest dose often 46.1 µM), most hits filed as cytotoxic. actives 2% (n = 360,000). HT-1080 IDH1 knockdown viability, ATP luminescence, 48 h
#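 Using the IDH1-knockdown HT-1080 line run in the same batch and compound series as the NT line, viability after 48 h at 37 °C was determined by CellTiter-Glo luminescence and expressed as % activity.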
# TDP1 cell CPT – growth inhibition of DT40 Tdp1-/-;hTDP1 cells with camptothecin (screen for TDP1 inhibitors) | chicken DT40 Tdp1-/-;hTDP1 cells + 20 nM CPT, ATP luminescence, 48 h | Potency, µM (doses to about 46.2 µM), usual class: inhibitors | actives 12% (n = 420,000); also: nearly all actives have a fitted effect of over 55% in size
#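 Chicken DT40 Tdp1-/- cells stably complemented with human TDP1 were seeded at 400 cells/well in medium containing 20 nM camptothecin, exposed to pin-transferred compounds, and grown at 37 °C for at least 48 hr. Viability was read as ATP luminescence.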
# A number is an active result; - = inactive; ? = inconclusive; . = no result shown; [ ] = dose if it differs, or a comment. Calls follow the shape of the dose curve; as a rule, active = well fitted curve in the direction sought with a large enough effect; inconclusive = small, poorly fitted or top-dose-only effect, or another doubt; inactive = no such curve, though single readings can be large; an effect the other way counts as inactive or inconclusive.
SMILES,KB-V1 MDR tox,HT1080NT lethal,DT40 TDP1 no CPT,KB-3-1 cytotox,HT1080 IDH1KD tx,TDP1 cell CPT
C(=N\Nc1nc2ccccc2s1)/c1cccs1,?,10µM,?,-,11µM,16µM
COc1cc(C(=O)COC(=O)c2ccc([N+](=O)[O-])o2)cc(OC)c1OC,.,-,-,.,-,-
COc1ccc(NC(=O)Cn2c([N+](=O)[O-])cnc2C)c(OC)c1,-,-,-,-,-,-
O=C(NCc1ccccc1)c1ccc(NC(=O)N2CC3CCCN3c3ccccc32)cc1 (stereo not given),-,.,?,-,.,?
CN(C)/C=C1/C=C(c2ccccc2)OC1=O,-,?,?,-,?,?
Cc1ccc(-n2cc(C(=O)Oc3ccc(F)cc3)c3ccccc3c2=O)cc1,-,.,?,-,.,16.4µM
Cn1c(=O)c2cc(NC(=O)CCc3ccccc3)ccc2n1Cc1cccc(C(F)(F)F)c1,-,-,13µM,-,-,16.4µM
Cc1ccc(SCC(=O)Nc2cccc(C)c2)cc1,-,-,-,-,-,-
CC1CCCN(C(=O)Cn2c(-c3nonc3N)nc3ccccc32)C1 (stereo not given),7.31µM,-,-,-,-,?
c1ccc2c(c1)CC1(CCCC1)n1nnnc1-2,-,-,-,-,-,-
COc1ccc(CCNC(=O)CSc2ccc(-c3ccncc3)nn2)cc1,-,-,-,-,-,-
COC(=O)c1ccccc1C(=O)N(c1ccccc1)c1ccccc1,-,-,15µM,-,-,6.5µM
CCOc1ccccc1CNC(=O)Cc1ccc(NC(=O)N2CCCCc3ccccc32)cc1,-,.,9.2µM,-,.,11.6µM
CC1CN(C2CCN(C(=O)COc3ccc(Cl)cc3)CC2)CC(C)O1 (stereo not given),-,-,?,-,-,?
O=C(CSc1cn(CCNC(=O)c2c(F)cccc2F)c2ccccc12)Nc1ccccc1F,?,.,21µM,-,.,?
COc1cc(CNCc2c[nH]c3ccccc23)cc(OC)c1,7.3µM,?,9.2µM,-,-,5.8µM
Cc1ccc2c(C)cc[n+](CCCS(=O)(=O)[O-])c2c1,-,-,-,-,-,-
CCOc1cccc(C2CC(=O)Nc3cc4c(cc32)OCCO4)c1 (stereo not given),.,.,5.8µM,.,.,5.2µM
COc1ccccc1CNC(=O)Cn1cc2c(n1)-c1c(oc(C(=O)N3CCOCC3)c1C)CC2,.,.,23µM,.,.,?
Cn1c(=O)c2cc(NC(=O)CCc3ccc(O)cc3)ccc2n1Cc1cccc(C(F)(F)F)c1,-,?,20.6µM,?,?,?
O=C(O)Cc1csc(-c2ccc(Cl)cc2)n1,.,.,-,.,.,-
CN(Cc1ccccc1)c1ccc(/C=C/c2nc3ccccc3s2)cc1,-,.,0.1µM,7.3µM,.,0.32µM
CC(CCc1ccccc1)NC(=O)CCCn1ncn2c(cc3occc32)c1=O (stereo not given),-,-,-,?,-,-
Cc1ccc(OCCCCn2c(CO)nc3ccccc32)cc1,-,-,?,-,?,23µM
O=C(C[n+]1cccc2cccc(O)c21)c1ccc(F)cc1,-,.,?,-,.,7.1µM
SMILES,KB-V1 MDR tox,HT1080NT lethal,DT40 TDP1 no CPT,KB-3-1 cytotox,HT1080 IDH1KD tx,TDP1 cell CPT
COc1ccc2oc(C(=O)Nc3ccc(N4CCOCC4)cc3)c(C)c2c1,?,-,?,-,-,?
CCc1cccc(C)c1NC(=O)Cn1cc2c(n1)CCCC2,-,.,?,-,.,?
COCCn1c(SCC(=O)NCCCN2CCCC2=O)nc2sc3c(c2c1=O)CCCC3,20.6µM,-,-,-,-,-
CCn1cc(C(=O)OCC(=O)Nc2c(C)cccc2C)c(=O)c2ccc(C)nc21,-,-,23µM,-,-,16µM
Cc1ccc(C(=O)NC(=S)N2CCN(c3ccc([N+](=O)[O-])cc3)CC2)cc1,23.1µM,-,25.9µM,-,-,?
CCOC(=O)c1ccc(NC(=O)CCn2c(=O)c3cccn3c3ccccc32)cc1,.,.,-,.,.,?
CN(Cc1ccccc1Cl)C(=O)CNC(=O)C12CC3CC(CC(C3)C1)C2,-,-[9.24 µM],?,-,-,21µM

# Bioassay records: PubChem, National Center for Advancing Translational Sciences (NCATS)
